Data: PubChem BioAssay AID1650 (Southern Research Specialized Biocontainment Screening …, 2009)
Results with a measured potency or affinity are listed apart. The source made the active and inactive calls. How the calls were made is not given here.

Experiment: host cell cytotoxicity of antiviral hits, dose response, cytotoxicity control for West Nile virus antiviral project, secondary assay (AID 1650)
Details: Mammalian host cell viability, cytotoxicity counter-screen; series mostly up to 10 µM
With O=C(NCCC1=CCCCC1)c1coc(=O)c(Br)c1 the outcome was “inactive”.
For CN(C)CCCN(C(=O)c1ccc2c(c1)CCCC2)c1nc2ccc(F)cc2s1, the outcome was “inactive”.
With COc1ccc(/C=C2/SC(=S)N(CCC(=O)N3CCN(C)CC3)C2=O)cc1 the outcome was “inactive”.
In the case of Cc1cccc(CN2CCC(CNC(=O)Nc3ccc(F)c(Cl)c3)CC2)c1, the outcome is reported as “inactive”.
With CCc1ccc(NC(=O)CSc2nc3ccccc3c(=O)n2CCCC(=O)NCCCN2CCOCC2)cc1 the outcome was “inactive”.
With Cc1ccccc1CN(CC(=O)Nc1cccc([N+](=O)[O-])c1)S(=O)(=O)c1ccc(Cl)cc1 the outcome was “inactive”.
For CCCCCCn1c(SCC(=O)Nc2cc(C)on2)nc2ccccc2c1=O, the outcome was “inactive”.
In the case of COc1c(O)ccc2c1CN1CCc3cc4c(cc3C1C2)OCO4 (stereo not given), the outcome is reported as “inactive”.
In the case of CC(C)n1cc(/C=C2/SC(=O)N(CC(=O)Nc3ccc4c(c3)OCO4)C2=O)c2ccccc21, the outcome is reported as “inactive”.
With c1ccc(-c2ccc(-c3[nH]ncc3CN3CCC(N4CCSCC4)CC3)cc2)cc1 the outcome was “inactive”.
For CN1CCN(c2ccc(NC(=O)c3ccc(-c4cccc([N+](=O)[O-])c4)o3)cc2)CC1, the outcome was “inactive”.
With Cc1ccc(-c2nc3ccccc3s2)cc1NC(=S)NC(=O)c1cccc2ccccc12 the outcome was “inactive”.
For C=CCN=C1CC(C)(C)CC(=O)/C1=C(/O)CCC(=O)OC, the outcome was “inactive”.
In the case of Cc1ccc(OCC(O)Cn2c(=N)n(CCN3CCCCC3)c3ccccc32)cc1 (stereo not given), the outcome is reported as “inactive”.
With CCOC(=O)C1(Cc2cccc(OC)c2)CCCN(C(=O)c2ccccc2C)C1 (stereo not given) the outcome was “inactive”.
With CCN(CC)CCCNC(=O)c1cc(-c2ccccc2)c(N2CCCCC2)s1 the outcome was “inactive”.
For CN1CCN(NC(=O)c2cc(-c3ccc(Br)s3)nc3ccccc23)CC1, the outcome was “inactive”.
With COc1ccc(C2c3ccc4ccccc4c3Oc3ncn(CCO)c(=N)c32)cc1 (stereo not given) the outcome was “inactive”.
In the case of COc1ccc(C2c3[nH]c4ccccc4c3CCN2C(=O)c2cc3ncccn3n2)c(F)c1 (stereo not given), the outcome is reported as “inactive”.
With CCOC(=O)c1cnc2ccc(OC)cc2c1Nc1ccc(N2CCN(C)CC2)cc1 the outcome was “inactive”.
With COc1ccc(Nc2nc3ccccc3nc2C)cc1 the outcome was “inactive”.
With CC(C)Cc1nc2oc3c(NCCCN4CCOCC4)ncnc3c2c2c1CCC2 the outcome was “inactive”.
With O=c1c(O[C@@H]2O[C@H](CO)[C@@H](O)[C@H](O)[C@H]2O)c(-c2ccc(O)c(O)c2)oc2cc(O)cc(O)c12 the outcome was “inactive”.
For CCc1ccc2nc(N(CCCN(C)C)C(=O)c3ccc4c(c3)OCCO4)sc2c1, the outcome was “inactive”.
In the case of COc1ccc(NC(=O)CSc2nc3ccccc3c(=O)n2CCCN2CCC(C)CC2)c(OC)c1, the outcome is reported as “inactive”.
For Nc1nonc1-n1nnc(C(=O)N/N=C/c2ccc(OCc3ccccc3)cc2)c1CNc1ccccc1, the outcome was “inactive”.
With CCOC(=O)C(CC)(CC)C(=O)/C=C/c1cccc(Br)c1 the outcome was “inactive”.
For CCN(CCCNC(=O)c1cc2c(-c3cccc(OC)c3)nn(C)c2s1)Cc1ccccc1, the outcome was “inactive”.
In the case of O=C(Nc1cccnc1Cl)c1cc(-c2ccc(Cl)cc2)on1, the outcome is reported as “inactive”.
In the case of O=C(CSCc1ccc(Cl)cc1)Nc1ccc2c(c1)OCCO2, the outcome is reported as “inactive”.
In the case of CCOC(=O)C(=Cc1ccc(F)cc1)C(=O)OCC, the outcome is reported as “inactive”.
For CCOC(=O)N1CCC(N2C(=O)c3ccccc3C2Nc2cc(C)cc(C)c2)CC1 (stereo not given), the outcome was “inactive”.
For CCc1cc(-c2[nH]ncc2-c2ccc(OC)cc2)c(O)cc1O, the outcome was “inactive”.
For COc1ccc(-c2csc(NC3OC(=O)c4ccccc43)n2)cc1 (stereo not given), the outcome was “inactive”.
In the case of CN(C)CCNc1oc(COc2ccc(-c3ccccc3)cc2)nc1C#N, the outcome is reported as “inactive”.
In the case of COc1ccc(C2c3c(ncn(CCN4CCOCC4)c3=N)Oc3ccc4ccccc4c32)cc1 (stereo not given), the outcome is reported as “inactive”.
For O=C(c1cccc(S(=O)(=O)N2CCOCC2)c1)N1CCOCC1, the outcome was “inactive”.
In the case of CN(C)CCNc1ncnc2c1sc1nc(-c3ccccc3)c3c(c12)CCCC3, the outcome is reported as “inactive”.
With Cc1cccc(C)c1Nc1nc2ccccc2o1 the outcome was “inactive”.
With O=C(CNc1cccc2ccccc12)N/N=C/c1ccc([N+](=O)[O-])o1 the outcome was “inactive”.
